# CHRM1 agonist: human M1 muscarinic receptor agonists, primary screen, Fluo-8 calcium fluorescence, CHO-K1 cells, HTS; AID 588814, 2011; actives 0.33% (n = 360,000); activation, % at 3 µM; CHO-K1 hM1, agonist mode; 0% DMSO, 100% acetylcholine EC100; Muscarinic acetylcholine receptor M1 (Homo sapiens), P11229;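 active = activation above the run's mean compound activation plus 3 SD, cut at about 16% in these data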;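 also: peak over basal fluorescence ratio within a 140 s kinetic read after compound addition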
# Target sequence (P11229 whole entry, looked up): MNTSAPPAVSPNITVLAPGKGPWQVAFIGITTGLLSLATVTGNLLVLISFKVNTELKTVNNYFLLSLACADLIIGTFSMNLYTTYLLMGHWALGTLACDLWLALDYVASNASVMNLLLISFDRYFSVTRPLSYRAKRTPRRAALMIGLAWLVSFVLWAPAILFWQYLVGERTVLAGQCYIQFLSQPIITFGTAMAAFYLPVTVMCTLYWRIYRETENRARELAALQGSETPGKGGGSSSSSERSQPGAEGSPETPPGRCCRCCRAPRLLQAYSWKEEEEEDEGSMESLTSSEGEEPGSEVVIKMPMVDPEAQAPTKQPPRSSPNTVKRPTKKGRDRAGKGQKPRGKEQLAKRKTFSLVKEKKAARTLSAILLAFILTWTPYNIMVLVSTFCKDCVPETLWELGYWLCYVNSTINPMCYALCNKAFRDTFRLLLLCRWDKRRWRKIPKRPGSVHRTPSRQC
# M1 PAM parental: nonselective calcium activators in parental CHO-K1 cells, primary screen, counter-screen for M1 PAM project, cell-based, Fluo-8 calcium fluorescence, full deck, 1536-well. activation, % at 3 µM. AID 602247, 2012. ATP EC20; 0% at ATP EC20, 100% at ATP max. actives 0.02% (n = 360,000);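 active = activation above the run cutoff, the mean activation of all test compounds plus 3 SD, cut at about 40% in these data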;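 also: peak over basal fluorescence ratio in a 140 s read after ATP addition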
# M1 ag parental: counter-screen for M1 agonists: effect in parental CHO-K1 cells | AID 602248, 2012 | activation, % at 3 µM | Fluo-8 calcium fluorescence; scaled to maximal ATP response, vehicle zero | actives 0.48% (n = 360,000); in the data active = activation above about 15%;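 also: untransfected CHO-K1 host cells lacking M1 receptor as counterscreen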
# M1 antag: human M1 muscarinic receptor antagonists, primary screen, CHO-K1 cells, Fluo-8 calcium fluorescence, 1536-well | CHO-K1 hM1, ACh EC80 antagonist | actives 1.3% (n = 360,000) | inhibition, % at 3 µM;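 active = percent inhibition above its own plate's cutoff, namely the mean of that plate's compound wells plus 3 SD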;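 also: peak over basal fluorescence ratio during 140 s after agonist addition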
# M1 PAM: human M1 muscarinic receptor positive allosteric modulators, primary screen, CHO-K1 cells, Fluo-8 calcium fluorescence, 1536-well. activation, % at 3 µM. AID 588819, 2011. Muscarinic acetylcholine receptor M1 (Homo sapiens), P11229. CHO-K1 hM1, ACh EC20; 0% = ACh EC20, 100% = maximal ACh. actives 0.088% (n = 360,000); in the data active = activation above about 19%, passing the limit was not always enough
# CHO-K1 Ca antag: nonselective inhibitor or artifact in parental CHO-K1 cells; ATP-induced calcium, Fluo-8 fluorescence; inhibition, % at 3 µM; actives 0.6% (n = 360,000); AID 602250;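 active = inhibition above a per-plate cutoff, the plate's mean sample inhibition plus 3 SD, cut at about 24% in these data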
# Hits are given with their value; - = inactive. Only some compounds are listed: those with a hit (about 2.4% of all), similar ones and a draw of the others.
SMILES,CHRM1 agonist,M1 PAM parental,M1 ag parental,M1 antag,M1 PAM,CHO-K1 Ca antag
O=C(Nc1c(Cl)cccc1Cl)Oc1cccc2cccnc12,-,-,-,-,-,-
CCOC(=O)C1=C(COC(=O)/C=C/c2ccco2)NC(=O)NC1C (stereo not drawn),-,-,-,-,-,-
Cc1ccc2nc(C(C)(C)C)c(Cc3cccc(Cl)c3)n2c1,-,-,-,70,-,-
CCOC(=O)/C(C#N)=C/C=C1\C=Cc2ccccc2N1CC,-,-,-,-,-,-
COc1ccc(Br)c(C(=O)Nc2cccc(Cl)c2Cl)c1,-,-,-,-,-,31.4
COC(=O)C1CCN(Cc2ccc(C)cc2)CC1,-,-,-,-,-,-
Cc1c(C(=O)Nc2ccc3c(c2)OCCO3)sc2nc(-c3ccccc3)cn12,-,-,-,41.7,-,-
CCN1CCN(C2CCCCC2NS(=O)(=O)c2ccccc2)CC1 (stereo not drawn),-,-,-,34,-,-
COc1ccc(CC(=O)Nc2nc(-c3ccc(OC)c(OC)c3)cs2)cc1OC,16,-,-,-,-,-
CCCCn1c(N)c(N(CCOC)C(=O)CSc2ccc([N+](=O)[O-])cc2)c(=O)[nH]c1=O,-,-,-,-,-,-
COC(=O)C(Cc1ccc(OC(=O)c2ccc(C(F)(F)F)cc2)cc1)N1Cc2ccccc2C1=O (stereo not drawn),-,-,-,35.5,-,25.4
CCN(CC)S(=O)(=O)c1cccc(C(=O)OCC(=O)c2ccc3c(c2)NC(=O)CO3)c1,-,-,17.3,-,-,-
CCN(C[C@H]1N[C@@](Cc2ccccc2)(C(=O)OC)[C@H]2C(=O)N(C)C(=O)[C@@H]12)C(=O)Nc1ccccc1,-,-,-,-,-,-
Cc1ccc(C(C)C)c(OCCCCCN2CCOCC2)c1,-,-,-,69,-,-
COc1ccc(CC(=O)Oc2ccc(C(C)C)cc2)cc1S(=O)(=O)N1CCOCC1,-,-,-,-,-,-
COc1ccccc1CNC(=O)CN(c1ccc(C)cc1)S(=O)(=O)c1c(C)n[nH]c1C,-,-,-,-,-,-
S=c1[nH]nc(-c2ccncc2)n1/N=C/C(Cl)=C\c1ccccc1,39,-,-,-,-,-
Cc1cccc(OCC2CCCN(Cc3nc(C4CC4)no3)C2)c1 (stereo not drawn),-,-,-,-,-,-
CC(=O)Nc1cc(C)ns1,-,-,-,-,-,-
CC1=[N+](C)N(c2ccccc2)C(=O)C1N=C/C=C/c1ccccc1 (stereo not drawn),-,-,-,99,-,-
CC1(C)Cc2c(C#N)c(N3CCCC3)nc(-c3ccco3)c2CO1,-,-,-,-,-,-
Cc1ccsc1C(=O)NNC(=O)Nc1ccc(Cl)c(Cl)c1,-,-,-,-,-,29
Cc1cccc(N(Cc2ccccc2)C(=O)c2cccc(S(=O)(=O)N3CC(C)OC(C)C3)c2)c1 (stereo not drawn),-,-,-,-,-,-
Cn1c(=O)c2c(SCC(=O)N3CCCCC3)nc(-c3ccccc3F)nc2n(C)c1=O,-,-,-,-,-,-
CC1c2cc3c(cc2CCN1C(=O)c1ccc(C(F)(F)F)cc1)OCCCO3 (stereo not drawn),-,-,-,34,-,-
Cc1ccc(S(=O)(=O)N(C)c2ccc(OCC(=O)N3CCCCC3)cc2)cc1,-,-,-,-,-,-
CCOC(=O)COn1c(SCC(=O)OCC)nc2ccccc2c1=O,-,-,-,-,-,25.8

# High-throughput results as filed in PubChem.
